About 410 targets per protein were measured; listed, in parts, are those with the strongest signals and a random draw of the rest.
Assays:
Test in all cases: glycan array binding signal (z-score within array); higher = stronger binding
Details in all cases: glycan notation: IUPAC condensed, linker removed
Fuc(a1-2)Gal = biological target: Fuc(a1-2)Gal
How it was run: (§1)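 Arrays were curated from the Consortium for Functional Glycomics database, 3228 in total, and kept only where the protein sequence was available. Binding is expressed as a within-array Z-score. This score was averaged across arrays of the same protein sequence at different concentrations or buffers and across linkers, and negative values can be read as non-binding.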

[1] = biological target: Fuc(a1-2)Gal(b1-3)GlcNAc(b1-2)Man(a1-3)[Fuc(a1-2)Gal(b1-3)GlcNAc(b1-2)Man(a1-6)]Man(b1-4)GlcNAc(b1-4)GlcNAc
How it was run: as §1

[2] = biological target: Fuc(a1-2)Gal(b1-3)GlcNAc(b1-3)[Gal(b1-4)GlcNAc(b1-6)]Gal(b1-4)Glc
How it was run: as §1

[3] = biological target: Fuc(a1-2)Gal(b1-3)[Fuc(a1-4)]GlcNAc(b1-3)[Gal(b1-4)GlcNAc(b1-6)]Gal(b1-4)Glc
How it was run: as §1

[4] = biological target: Fuc(a1-2)Gal(b1-4)GlcNAc(b1-2)Man(a1-3)[Fuc(a1-2)Gal(b1-4)GlcNAc(b1-2)Man(a1-6)]Man(b1-4)GlcNAc(b1-4)[Fuc(a1-6)]GlcNAc
How it was run: as §1

[5] = biological target: Fuc(a1-2)Gal(b1-4)GlcNAc(b1-2)[Fuc(a1-2)Gal(b1-4)GlcNAc(b1-4)]Man(a1-3)[Fuc(a1-2)Gal(b1-4)GlcNAc(b1-2)Man(a1-6)]Man(b1-4)GlcNAc(b1-4)GlcNAc
How it was run: as §1

[6] = biological target: Fuc(a1-2)Gal(b1-4)[Fuc(a1-3)]GlcNAc(b1-2)[Fuc(a1-2)Gal(b1-4)[Fuc(a1-3)]GlcNAc(b1-4)]Man(a1-3)[Fuc(a1-2)Gal(b1-4)[Fuc(a1-3)]GlcNAc(b1-2)Man(a1-6)]Man(b1-4)GlcNAc(b1-4)GlcNAc
How it was run: as §1

Fuc(a1-2)Gal6S(b1-4)Glc = biological target: Fuc(a1-2)Gal6S(b1-4)Glc
How it was run: as §1

[7] = biological target: Fuc(a1-2)Gal6S(b1-4)Glc6S
How it was run: as §1

[8] = biological target: Gal(a1-3)Gal(b1-3)[Fuc(a1-4)]GlcNAc(b1-2)Man(a1-3)[Gal(a1-3)Gal(b1-3)[Fuc(a1-4)]GlcNAc(b1-2)Man(a1-6)]Man(b1-4)GlcNAc(b1-4)GlcNAc
How it was run: as §1

[9] = biological target: Gal(a1-3)Gal(b1-4)GlcNAc(b1-6)GalNAc
How it was run: as §1

Gal(a1-4)Gal(b1-4)GlcNAc = biological target: Gal(a1-4)Gal(b1-4)GlcNAc
How it was run: as §1

Gal(a1-6)Glc = biological target: Gal(a1-6)Glc
How it was run: as §1

[10] = biological target: Gal(b1-3)GalNAc(b1-3)Gal(a1-4)Gal(b1-4)Glc
How it was run: as §1

[11] = biological target: Gal(b1-3)GlcNAc(b1-3)Gal(b1-3)GlcNAc
How it was run: as §1

[12] = biological target: Gal(b1-3)GlcNAc(b1-3)Gal(b1-4)[Fuc(a1-3)]GlcNAc
How it was run: as §1

[13] = biological target: Gal(b1-3)GlcNAc(b1-3)Gal(b1-4)[Fuc(a1-3)]GlcNAc(b1-6)[Gal(b1-3)GlcNAc(b1-3)]Gal(b1-4)Glc
How it was run: as §1

Gal(b1-4)Gal = biological target: Gal(b1-4)Gal
How it was run: as §1

[14] = biological target: Gal(b1-4)GlcNAc(b1-2)[Gal(b1-4)GlcNAc(b1-4)]Man(a1-3)[Gal(b1-4)GlcNAc(b1-2)Man(a1-6)]Man(b1-4)GlcNAc(b1-4)GlcNAc
How it was run: as §1

[15] = biological target: Gal(b1-4)GlcNAc(b1-3)Gal(b1-3)GlcNAc
How it was run: as §1

[16] = biological target: Gal(b1-4)GlcNAc(b1-3)Gal(b1-4)GlcNAc(b1-3)Gal(b1-4)GlcNAc(b1-2)[Gal(b1-4)GlcNAc(b1-3)Gal(b1-4)GlcNAc(b1-3)Gal(b1-4)GlcNAc(b1-6)]Man(a1-6)[Gal(b1-4)GlcNAc(b1-3)Gal(b1-4)GlcNAc(b1-3)Gal(b1-4)GlcNAc(b1-2)Man(a1-3)]Man(b1-4)GlcNAc(b1-4)[Fuc(a1-6)]GlcNAc
How it was run: as §1

[17] = biological target: Gal(b1-4)GlcNAc(b1-3)Gal(b1-4)GlcNAc(b1-3)Gal(b1-4)GlcNAc(b1-3)Gal(b1-4)GlcNAc(b1-3)Gal(b1-4)GlcNAc(b1-2)[Gal(b1-4)GlcNAc(b1-3)Gal(b1-4)GlcNAc(b1-3)Gal(b1-4)GlcNAc(b1-3)Gal(b1-4)GlcNAc(b1-3)Gal(b1-4)GlcNAc(b1-6)]Man(a1-6)[Gal(b1-4)GlcNAc(b1-3)Gal(b1-4)GlcNAc(b1-3)Gal(b1-4)GlcNAc(b1-3)Gal(b1-4)GlcNAc(b1-3)Gal(b1-4)GlcNAc(b1-2)Man(a1-3)]Man(b1-4)GlcNAc(b1-4)[Fuc(a1-6)]GlcNAc
How it was run: as §1

[18] = biological target: Gal(b1-4)GlcNAc(b1-3)Gal(b1-4)GlcNAc(b1-6)[Gal(b1-3)]GalNAc
How it was run: as §1

[19] = biological target: Gal(b1-4)GlcNAc(b1-3)Gal(b1-4)[Fuc(a1-3)]GlcNAc(b1-3)Gal(b1-4)[Fuc(a1-3)]GlcNAc
How it was run: as §1

[20] = biological target: Gal3S(b1-4)[Fuc(a1-3)]GlcNAc6S
How it was run: as §1

B1: GS7807E-bfa-538-23-538 (Bacteroides fragilis) (protein)
chain: TDSFESFNTNEAGFDNDSKKQDFNYYGIPLGIIQQGIYFNYDWGSGKNWPFQTMQNLGADLFSGYVHDFNPFNEGKNNSTYYMMDGWNGSTWDNTYGYIMPEVQKSETINEKDNIGFFGITKILKVELMHRLSDLYGPIVYTQFGSKTGSTPDTQQEAYKAFFNDLDTGIAKIREYQKANPDIESFAKFDILMPQGKRTFSEWIRFANSLRLRLAVRIAMADSKLAVAEAQKALTDEEGLLEGNDEVVAVSTSSGYTNPFGEINKAWGEVFMNANMESLLVGYEDPRMEKYFDKATGSDATSLIDYKGTYKGIRQGTGFSHKNYNGHSKSTITQQTDAVLMTPAEVWFLRAEAALRGWSSESVKDCYEKGVKASFAQWGAAGAEAYLESDRKPSDYVDAFKAANNVKAVNTLTPKWDDAAGNEDKLGRIITQKWLAMFPEGGEAWAEQRRTGYPRLFPVLVNQSEGTVDTNLGPRRLNFFVGIKTTNPEQYTQLVNALGGIDNCGTRLWWDTGRNF
Question: For B1, which “glycan array binding signal (z-score)” value (Fuc(a1-2)Gal) is on record?
Answer: Its value is -0.69.

Question: What about the “glycan array binding signal (z-score)” value [1] of the same binder?
Answer: Its value is 3.42.

Question: What about the “glycan array binding signal (z-score)” value [2] of the same binder?
Answer: The value was 1.03.

Question: And the “glycan array binding signal (z-score)” value [3]?
Answer: Its value is -0.553.

Question: And the “glycan array binding signal (z-score)” value [4]?
Answer: The value was -0.382.

Question: What about the “glycan array binding signal (z-score)” value [5] of the same binder?
Answer: Its value is 0.002.

Question: What about the “glycan array binding signal (z-score)” value [6] of the same binder?
Answer: Its value is 0.988.

Question: What about the “glycan array binding signal (z-score)” value (Fuc(a1-2)Gal6S(b1-4)Glc) of the same binder?
Answer: Its value is -0.644.

Question: And the “glycan array binding signal (z-score)” value [7]?
Answer: Its value is -0.639.

Question: What about the “glycan array binding signal (z-score)” value [8] of the same binder?
Answer: The value was 10.5.

Question: And the “glycan array binding signal (z-score)” value [9]?
Answer: The value was 0.296.

Question: What about the “glycan array binding signal (z-score)” value (Gal(a1-4)Gal(b1-4)GlcNAc) of the same binder?
Answer: Its value is 0.333.

Question: And the “glycan array binding signal (z-score)” value (Gal(a1-6)Glc)?
Answer: The value was -0.29.

Question: And the “glycan array binding signal (z-score)” value [10]?
Answer: The value was 0.143.

Question: What about the “glycan array binding signal (z-score)” value [11] of the same binder?
Answer: Its value is 0.812.

Question: What about the “glycan array binding signal (z-score)” value [12] of the same binder?
Answer: The value was -0.465.

Question: And the “glycan array binding signal (z-score)” value [13]?
Answer: The value was -0.627.

Question: And the “glycan array binding signal (z-score)” value (Gal(b1-4)Gal)?
Answer: Its value is -0.624.

Question: And the “glycan array binding signal (z-score)” value [14]?
Answer: The value was 3.32.

Question: What about the “glycan array binding signal (z-score)” value [15] of the same binder?
Answer: Its value is -0.306.

Question: What about the “glycan array binding signal (z-score)” value [16] of the same binder?
Answer: Its value is 4.56.

Question: And the “glycan array binding signal (z-score)” value [17]?
Answer: The value was 0.867.

Question: And the “glycan array binding signal (z-score)” value [18]?
Answer: Its value is 4.07.

Question: What about the “glycan array binding signal (z-score)” value [19] of the same binder?
Answer: Its value is 0.531.

Question: And the “glycan array binding signal (z-score)” value [20]?
Answer: The value was -0.155.
